Hits are enriched below; roughly 4.6% of the tested compounds scored in any of these assays.
D1 agonist – activates the human D1 dopamine receptor; P21728; HEK293 T-REx D1 cells, calcium flux, agonist mode; activation, % at 2 µM; 360,000 compounds, 1% hits; AID 504660; also: 0% is about no effect
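Inducible HEK293 T-REx D1 cells, force-coupled to calcium signalling, were plated at 4000 cells/well with tetracycline and held overnight at 30 C. After no-wash calcium dye loading, compound-evoked calcium rise over 180 s flagged agonists.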
D1 antagonist – blocks dopamine activation of the human D1 receptor. activity change, negative = inhibition, % at 10 µM. 360,000 compounds, 3.2% hits. P21728. HEK293 TREx D1 cells, calcium flux, dopamine EC80; active compounds read low; in the data active = activity change below about -30%; also: % is scaled to controls: 0 for no effect and ±100 for the full control effect
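Cells carrying a force-coupled, tetracycline-inducible human D1 receptor report calcium flux. Each well gets a 10 s baseline, compound with 180 s monitoring, then an EC80 dopamine stimulus with a second 180 s kinetic read.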
TRHR enhancer – allosteric enhancers of human TRH receptor; P34981; enhancement, % at 2 µM; TRHR cells, fluo-8 calcium fluorescence, EC20 TRH enhancement; AID 493056; 360,000 compounds, 0.66% hits; in the data active = enhancement above about 30%; also: 0% is about no effect
Target sequence (P34981 whole entry, looked up): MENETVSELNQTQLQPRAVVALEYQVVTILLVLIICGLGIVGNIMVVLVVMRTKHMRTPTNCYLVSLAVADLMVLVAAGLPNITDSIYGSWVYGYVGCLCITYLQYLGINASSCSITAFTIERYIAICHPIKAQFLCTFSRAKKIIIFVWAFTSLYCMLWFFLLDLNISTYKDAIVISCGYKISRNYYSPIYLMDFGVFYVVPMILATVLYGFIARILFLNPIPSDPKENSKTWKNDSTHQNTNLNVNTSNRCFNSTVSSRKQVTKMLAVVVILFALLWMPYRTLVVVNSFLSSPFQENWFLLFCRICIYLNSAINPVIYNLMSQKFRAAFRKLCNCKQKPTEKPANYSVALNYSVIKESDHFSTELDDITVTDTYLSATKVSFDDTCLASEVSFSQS
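TRHR-expressing cells loaded with fluo-8 calcium dye were read kinetically (ex 480/em 530) during compound addition, then stimulated with an EC20 of TRH (10 nM final). Enhancement of the Gq-mediated intracellular calcium response was scored.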
TRHR ag – agonists of human TRH receptor; P34981; TRHR cells, calcium flux fluo-8, FDSS agonist mode; activation, % at 2 µM; 360,000 compounds, 0.18% hits; also: 0% is about no effect
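In this calcium-flux screen, cells bearing human TRHR are dye-loaded with fluo-8, baselined for 10 cycles, then exposed to library compounds; positive kinetic calcium responses during the agonist phase mark hits, with TRH as control.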
D1 potentiator – potentiators of human D1 dopamine receptor; P21728; HEK293 TREx D1 cells, calcium flux, dopamine EC20 potentiation; potentiation, % at 10 µM; 360,000 compounds, 0.036% hits; in the data active = potentiation above about 30%; also: 0% is about no effect
* hit, by the source's call; ! = repeats disagree. Rule as the data show it, unless noted: active = activation above about 30%; inactive = the rest.

What do the screens show for `COCCC(=O)N1CCC(Oc2ccc(C(=O)NC3CCCCC3)cc2)CC1`?
D1 agonist: 3; D1 antagonist: 9; TRHR enhancer: -1; TRHR ag: 0; D1 potentiator: -1

What do the screens show for `Cc1cc2nc(CCl)cc(=O)n2[nH]1`?
D1 agonist: 2; D1 antagonist: 5; TRHR enhancer: -1; TRHR ag: 0; D1 potentiator: -3

What do the screens show for `COc1ccc(NS(=O)(=O)c2ccc(-n3cccn3)cc2)cc1OC`?
D1 agonist: 15; D1 antagonist: -33*; TRHR enhancer: -3; TRHR ag: 1; D1 potentiator: -7

Results for CC(C)c1ccc(OCC(=O)Nc2ccncc2)cc1 ?
D1 agonist: 18; D1 antagonist: -34*; TRHR enhancer: -6; TRHR ag: -2; D1 potentiator: 0

Results for CCOCCc1nn2c(=O)cc(COC(=O)c3cccs3)nc2s1 ?
D1 agonist: 11; D1 antagonist: 17; TRHR enhancer: 9; TRHR ag: -1; D1 potentiator: -5

What do the screens show for `CCOC(=O)c1c(C)[nH]sc1=S`?
D1 agonist: 1; D1 antagonist: 16; TRHR enhancer: 33*; TRHR ag: -3; D1 potentiator: 3

Results for Cc1cc2c(n1-c1ccc(C(=O)NCc3cccc(Br)c3)cc1)CCC(C)C2 (stereo unspecified) ?
D1 agonist: 2; D1 antagonist: -60*; TRHR enhancer: 7; TRHR ag: 0; D1 potentiator: -4

Results for Cc1ccc2nc3c(cc(C#N)c(=O)n3-c3nnc(SCc4ccc(F)cc4)s3)c(=O)n2c1 ?
D1 agonist: 5; D1 antagonist: 1; TRHR enhancer: -4; TRHR ag: 4; D1 potentiator: -2

Results for COc1ccc(C)cc1NC(=O)CSc1nc(=O)[nH]c2c1CCCC2 ?
D1 agonist: 31*; TRHR enhancer: 4; TRHR ag: 0; D1 potentiator: -2

What do the screens show for `CCOC(=O)c1[nH]c(C)c(C(=O)OCC)c1C`?
D1 agonist: 2; D1 antagonist: 9; TRHR enhancer: 19; TRHR ag: -1

What do the screens show for `CN(C)c1ccc(/C=C(\C#N)c2ccccc2)cc1`?
D1 agonist: 1; D1 antagonist: -4; TRHR enhancer: 0; TRHR ag: 0; D1 potentiator: -4

What do the screens show for `CC(=O)Nc1ccc(NC(=O)c2c(C)nn(-c3ccccc3)c2-n2cccc2)cc1`?
D1 agonist: 1; D1 antagonist: 7; TRHR enhancer: 3; TRHR ag: 0; D1 potentiator: -2

Results for O=C(CN1C=NS(=O)(=O)c2ccc(C(F)(F)F)cc21)Nc1cccc(C(F)(F)F)c1 ?
D1 agonist: 7; D1 antagonist: 8; TRHR enhancer: 3; TRHR ag: 0; D1 potentiator: -2

How did CC(C)CCOc1ccc(C2N=C(N)Nc3nc4ccccc4n32)cc1 (stereo unspecified) do in these assays?
D1 agonist: 0; D1 antagonist: 11; TRHR enhancer: 5; TRHR ag: -3; D1 potentiator: -4

How did O=C(Nc1ccc(C(F)(F)F)cc1)C1CCN(c2cnccn2)CC1 do in these assays?
D1 agonist: 5; D1 antagonist: -56*!; TRHR enhancer: -3; TRHR ag: 0; D1 potentiator: -4

What do the screens show for `Cc1nnc(N2CCN(c3ccc(Cl)cc3)CC2)c2c1nnn2Cc1ccc(F)cc1`?
D1 agonist: 2; D1 antagonist: 7; TRHR enhancer: 5; TRHR ag: 0; D1 potentiator: -2

What do the screens show for `CCC(CC)C(=O)Nc1nnc(S(=O)(=O)N2CCCCCC2)s1`?
D1 agonist: 7; D1 antagonist: 0; TRHR enhancer: -8; TRHR ag: 2; D1 potentiator: 5

What do the screens show for `C=CCc1ccc(OCC(O)CN2CCN(Cc3ccc(Cl)cc3)CC2)c(OC)c1` (stereo unspecified)?
D1 agonist: 43*; D1 antagonist: -14; TRHR enhancer: 4; TRHR ag: 1; D1 potentiator: -11

Results for Brc1c(CSc2nc3ccccc3s2)nc2ncccn12 ?
D1 agonist: 2; D1 antagonist: 11; TRHR enhancer: 6; TRHR ag: 0; D1 potentiator: -3

How did Cc1cc(=O)[nH]c2nnc(SCc3cccc(C(F)(F)F)c3)n12 do in these assays?
D1 agonist: -2; TRHR enhancer: -1; TRHR ag: 0; D1 potentiator: 5

Results for CCOc1ccc(NC(=O)NCc2ccc3c(c2)CCN3C(C)=O)cc1 ?
D1 agonist: -1; D1 antagonist: -6; TRHR enhancer: 3; TRHR ag: -1; D1 potentiator: -1

Results for COc1ccc(C2(CNC(=O)c3ccc(OC)c([N+](=O)[O-])c3)CCCCC2)cc1OC ?
D1 agonist: 2; D1 antagonist: 2; TRHR enhancer: 5; TRHR ag: -1; D1 potentiator: -3

What do the screens show for `Cc1cc(C(=O)NN=C2CCCCC2)c2ccccc2n1`?
D1 agonist: 1; D1 antagonist: -89*; TRHR enhancer: 2; TRHR ag: 0; D1 potentiator: -6

How did O=C(COc1ccccc1C(=O)Nc1ccccc1)NCCc1ccccc1 do in these assays?
D1 agonist: 10; D1 antagonist: -13; TRHR enhancer: 5; TRHR ag: 1; D1 potentiator: -3

What do the screens show for `Cn1c(=O)n(C)c2cc(NC(=O)COc3ccc(Cl)cc3)ccc21`?
D1 agonist: 18; D1 antagonist: -33*; TRHR enhancer: 0; TRHR ag: 0; D1 potentiator: -6

Results for CC1OC(Nc2ccc(N=Nc3ccccc3)cc2)C(O)C(O)C1O (stereo unspecified) ?
D1 agonist: 31*; D1 antagonist: -10; TRHR enhancer: -4; TRHR ag: 1; D1 potentiator: -5

What do the screens show for `Cc1ccccc1CN(C)C(C)C(=O)Nc1ccccc1F` (stereo unspecified)?
D1 agonist: 4; D1 antagonist: -13; TRHR enhancer: 40*; TRHR ag: -1; D1 potentiator: -1

What do the screens show for `Cc1ccc(S(=O)(=O)NCC(=O)OCc2csc(-c3ccccc3)n2)cc1`?
D1 agonist: 2; D1 antagonist: 4; TRHR enhancer: 33*; TRHR ag: -1; D1 potentiator: -3

How did COc1cc2c(=O)n(CCC(=O)NCC3CCCO3)c(=O)n(CC(=O)Nc3ccc(C)cc3)c2cc1OC (stereo unspecified) do in these assays?
D1 agonist: 0; D1 antagonist: -16; TRHR enhancer: -1; TRHR ag: 0; D1 potentiator: -3
